# GLP1R inv ag = acts as inverse agonist at human GLP-1 receptor; P43220; AID 624417; HEK293 GLP-1R CRE-luciferase, luminescence, 24 h; GLP-1R form is constitutively active; actives 1.6% (n = 410,000); Potency, µM (top dose mostly 38.3 µM), for the others: at the top dose activity change, negative = inhibition, usual class: inhibitors; note: % is set by controls: 0 for no effect and ±100 for the full control effect; nearly all actives have a fitted effect of over 55% in size
# Target sequence (P43220 whole entry, looked up): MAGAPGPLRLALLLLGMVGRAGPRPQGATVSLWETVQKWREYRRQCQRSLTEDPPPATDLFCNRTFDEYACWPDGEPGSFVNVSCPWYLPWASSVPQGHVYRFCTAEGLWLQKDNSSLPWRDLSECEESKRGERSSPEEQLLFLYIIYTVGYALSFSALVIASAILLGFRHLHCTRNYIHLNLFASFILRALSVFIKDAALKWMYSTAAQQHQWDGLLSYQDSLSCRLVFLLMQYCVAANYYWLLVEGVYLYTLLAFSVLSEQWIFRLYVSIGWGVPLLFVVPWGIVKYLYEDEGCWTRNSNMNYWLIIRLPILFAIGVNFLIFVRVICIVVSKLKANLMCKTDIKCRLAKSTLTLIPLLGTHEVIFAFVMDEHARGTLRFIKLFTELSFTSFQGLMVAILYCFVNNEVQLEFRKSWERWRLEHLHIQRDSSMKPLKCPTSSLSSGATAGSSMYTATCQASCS
#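 qHTS in 1536-well format: reporter HEK293 cells expressing constitutive GLP-1R activity in DMEM + 10% Nu serum, 24 hr with compounds at 37 deg C, luminescence read after 12 min with detection reagent.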
# GLP1R cytotox = cytotoxicity in counter-screen for GLP-1R inverse agonists | HEK293 cAMP-luciferase reporter cells, luminescence, 24 h | actives 0.13% (n = 410,000) | Potency, µM (highest dose often 38.3 µM), for the others: at the highest dose activity change, negative = inhibition, usual class: inhibitors | AID 624418;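 note: loss of luciferase light is scored as toxicity; % is set by controls: 0 for no effect and ±100 for the full control effect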
#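 MLSMR compounds, 24 hr on cells at 37 deg C/5% CO2; luminescence after luciferase reagent (12 min RT). Inhibition counted as the undesired cytotoxic outcome.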
# Gal4-VP16 FLuc = counter-screen for ROR gamma inhibitors: Gal4-VP16 reporter | Drosophila S2 Gal4-VP16 UAS-luciferase, luminescence, 20 h | Potency, µM (titrated, usually from 53.6 µM), for inactives: top-dose activity, negative = inhibition, hits mostly inhibitors | actives 3.5% (n = 310,000) | AID 2546;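 note: Gal4-VP16 expression switched on by copper sulfate through the metallothionein promoter; % is set by controls: 0 for no effect and ±100 for the full control effect; nearly all actives have a fitted effect of over 50% in size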
# GLP-1R agonist = GLP-1 receptor (human) agonism; P43220; HEK293 GLP-1R CRE-luciferase, luminescence, 4-6 h; cells express a hypersensitive GLP-1R form; Potency, µM (series often up to 45.6 µM), for inactives: at the highest dose activation, most hits filed as activators; actives 0.007% (n = 380,000); AID 624172; note: % of control where 0% means no effect
# RORgamma inh = blocks mouse ROR gamma transcriptional activity | Potency, µM (top dose mostly 53.6 µM), inactives show top-dose activity change, negative = inhibition, most hits filed as inhibitors | P51450 | AID 2551 | Drosophila S2 Gal4-RORgamma UAS-luciferase reporter, 20 h | actives 5.4% (n = 310,000); note: % is set by controls: 0 for no effect and ±100 for the full control effect; nearly all actives have a fitted effect of over 60% in size
#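 Using a luciferase readout, inhibitors were identified by reduced reporter activity in Drosophila cells coexpressing a copper-inducible Gal4–ROR gamma fusion and UAS-driven Photinus luciferase, incubated 20 hr after 700 uM copper sulfate.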
# * = called active by the depositor; ? = inconclusive; · = not tested or not shown; [ ] = dose if it differs, or a comment. The list is not random: actives were taken first. Their share in the collection is about 5.9%. Calls come from the whole dose curve; as a rule, active = well fitted curve in the direction sought with a large enough effect; inconclusive = small, poorly fitted or top-dose-only effect, or another doubt; inactive = no such curve, though single readings can be large; an effect the other way counts as inactive or inconclusive. Potency is the fitted concentration of half-maximal effect.
SMILES,GLP1R inv ag,GLP1R cytotox,Gal4-VP16 FLuc,GLP-1R agonist,RORgamma inh
Cc1cc(C(C)(C)C)oc1C(=O)N(CC(=O)NC1CCCC1)c1c(C)cccc1C,?,?,-5%[0.365 µM],-1%,-27%
CCOC(=O)c1[nH]cnc1C(=O)Nc1ccccn1,7%,-5%,0%,1%,?
CN(c1ncc(C(F)(F)F)cc1Cl)N1C(=O)c2cccc(N)c2C1=O,3.2µM*,45%,-29%,7%,-8%
CC(C)[C@H](NC(=O)c1ccccc1)C(=O)OCC(=O)/C=C1/N(C)c2ccccc2C1(C)C,?,-47%,?,-4%,-1%
O=C(CCCc1ccccc1)Nc1cccc(C(=O)O)c1,2µM*,3%,-24%,-8%,27%
O=C(/C=C/c1ccc(Cl)cc1)c1cccnc1,10%,?,20µM*,-32%,?
CCCc1c(C(=O)N/N=C/c2c[nH]c3ccccc23)nnn1-c1nonc1N,?,-9%,·,-6%,·
CC(C)(C)c1cn(-c2ccccc2)c(=S)[nH]1,?,?,7.9µM*,21%,7.1µM*
O=c1c2ccccc2nc(SCc2nc(-c3ccccc3)no2)n1-c1ccc(F)cc1,3.5µM*,-7%,-9%,-2%,?
CCOc1ccc(-c2noc(CSc3nnc(Cc4ccccc4)n3-c3cccc(C)c3)n2)cc1,?,-8%,·,·,·
Nc1c(-c2ccc(Cl)cc2)cnc2c(-c3ccccc3)cnn12,37%,-1%,-7%,3%,22µM*
O=c1[nH]c(SCc2nc3ccccc3n2Cc2ccccc2)nc2ccccc12,4%,-10%,?,1%,4.5µM*
C/C(Cn1nnc([N+](=O)[O-])n1)=N\NC(=O)c1ccc(Cl)c(Cl)c1,-17%,-14%,?,-5%,13µM*
COc1cc(OC)c(NC(=O)c2nn(C)c3c2COc2ccccc2-3)cc1Cl,6%,-1%,·,·,·
Cc1oc(-c2cccc(C(F)(F)F)c2)nc1CN1CCC[C@H]1CO,?,-5%,0%,8%,11%
Cc1ccc2nc(NC(=O)CCCC(=O)O)sc2c1,?,3%,0.79µM*,1%,1.1µM*
Cc1ccc(-n2c(=S)[nH]c3nc4c(cc3c2=O)COC(C)(C)C4)cc1,0%,-3%,?,-2%,3.5µM*
Cc1ccc(S(=O)(=O)N(C)c2cc(S(=O)(=O)N3CCC(C)CC3)c(C)cc2C)cc1,13µM*,-1%,?,-6%,?
S=C(NCc1ccco1)Nc1ccc(Cl)c(Cl)c1,10µM*,-11%,16µM*,0%,13µM*
O=c1c(-c2ccc(F)cc2)nc2cncnc2n1C1CC1,·,·,-15%,·,-12%
CCOc1ccccc1NC(=O)Cn1c(=O)n(C(C)C)c(=O)c2oc3ccccc3c21,-5%,17%,·,·,·
O=S(=O)(c1ccc(Br)cc1)N1CCN(c2cc(-c3ccccc3)nc3ncnn23)CC1,2%,-13%,-3%,2%,2%
O=[N+]([O-])c1cccc(C=NNc2ccc3ccccc3n2)c1O,?,?,·,-8%,·
O=C1CSC(c2cn(-c3ccccc3)nc2-c2cc3ccccc3o2)N1Cc1ccccc1 (stereo unspecified),?,10%,14%,-1%,1%
O=C(NNC(=S)Nc1ccccc1Cl)c1ccccc1Cl,12%,13%,5%,2%,5%
SMILES,GLP1R inv ag,GLP1R cytotox,Gal4-VP16 FLuc,GLP-1R agonist,RORgamma inh
COc1cc(/C=C/c2nc3cc(Cl)ccc3c(=O)n2-c2cccc(C(F)(F)F)c2)cc(OC)c1OC,-20%,1%,·,·,·
CCOC(=O)c1c(C)[nH]c(C(=O)OC/C(O)=C(\C#N)c2nc3ccccc3[nH]2)c1C,?,-13%,?,-8%,?
CN(NS(C)(=O)=O)c1ncc(C(F)(F)F)cc1Cl,0%,-5%,?,15%,11µM*
O=C(c1[nH]c2ccccc2c1Sc1ccc(Cl)cc1)N1CCCCC1,10µM*,-1%,·,·,·
COc1ccc(/C=C/C(=O)N2CC(C)OC(C)C2)cc1OC (stereo unspecified),11%,3%,2%,-6%,-10%
Cc1ccc(NC(=S)NCc2ccc(F)cc2)cc1,?,?,·,19%,·
Cc1cc2nc3c(=O)[nH]c(=O)nc-3n(C[C@H](O)[C@H](O)[C@H](O)COP(=O)(O)OP(=O)(O)OC[C@H]3O[C@@H](n4cnc5c(N)ncnc54)[C@H](O)[C@@H]3O)c2cc1C,·,·,1%,13%,35%
CC(=O)Nc1cccc(NC(=O)c2cccc(S(=O)(=O)N3CCN(Cc4ccccc4)CC3)c2)c1,?,-12%,·,-8%,·
C=CCNC(=S)N/N=C/c1ccc(C)c([N+](=O)[O-])c1,?,7.9µM*,4.5µM*,18%,1.1µM*
COc1ccc(Cl)cc1NC(=O)CSc1nc(=O)n(CCN(C)C)c2c1CCCC2,11µM*,0%,·,-1%,·
COc1cccc(C2CC(=O)N(c3ccc(F)cc3)C3=C2C(=O)OC3)c1OC (stereo unspecified),2%,7%,·,·,·
COc1ccc(CNc2ccc3c(c2)ncn3-c2ccccc2OC)cc1,-9%,-24%,?,9%,18µM*
COc1cc(OC)c(NC(=O)C(C)n2nc(-c3ccc(C)cc3)c3c(c2=O)CCCC3)cc1Cl (stereo unspecified),?,-18%,·,·,·
COc1cc(C(=O)Nc2ccc(-c3nc4cc(C)ccc4o3)c(O)c2)cc(OC)c1OC,?,5%,-22%,-2%,3.5µM*
COc1cc(OC)c(OC)cc1/C=N/NC(=S)NCCN1CCOCC1,28%,-2%,7.1µM*,11%,4µM*
COc1ccc(N2C(=O)Cc3cc(OC)c(OC)cc3C2c2ccc(F)cc2)cc1 (stereo unspecified),-3%,3%,·,·,·
COc1ccc(C)cc1NC(=O)Cn1cc(S(=O)(=O)N2CCC(C)CC2)c2ccccc2c1=O,?,-13%,·,-1%,·
Cc1ccc(CCC(=O)Nc2nccs2)o1,5%,-10%,28µM*,-1%,-1%
CCc1sc(C(=O)NC2CCN(C)CC2)cc1Br,10µM*,3%,-10%,-3%,27%
Cc1ccc2c(=O)cc(C(=O)Nc3sc4c(c3C(N)=O)CCCC4)oc2c1,-9%,-2%,·,·,·
O=C(Nc1ccc(N2CCOCC2)c(Cl)c1)c1ccccc1F,3%,12%,?,6%,9%
